Assay outcomes deposited in PubChem by National Center for Advancing Translational Sciences (NCATS).
EPAC1 ag: qHTS for Agonist of cAMP-regulated guanine nucleotide exchange factor 3 (EPAC1): primary screen; Potency, µM (series often up to 154 µM), for the others: at the top dose activation, usual class: activators; AID 720707, 2013; hit rate 0.073% among 360,000; EPAC1 agonist qHTS, biochemical assay; response scale: 100% = response to 6.5 mM cAMP; Rap guanine nucleotide exchange factor 3 (Homo sapiens), O95398; further: nearly all actives have a fitted effect of over 60% in size
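Fluorescent GDP-exchange assay: 100 nM EPAC1 with 250 nM Rap1B preloaded with BODIPY-GDP and 50 uM GDP; compounds tested as concentration series, 5 min at room temperature, then read every 5 min for 30 min (ex 480/em 540 nm); normalized to 6.5 mM cAMP.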
12-LOX inh: Primary qHTS assay for inhibitors of human arachidonate 12S-lipoxygenase (ALOX12): Round 2. purified 12hLO, xylenol orange hydroperoxide absorbance. Potency, µM (top dose mostly 108 µM), without a hit: top-dose activity change, negative = inhibition, most hits filed as inhibitors. Polyunsaturated fatty acid lipoxygenase ALOX12 (Homo sapiens), P18054. hit rate 1.1% among 580,000; further: on the % scale 0 is the no-effect control and ±100 the full control effect
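Purified human 12hLO (150 nM final) in 25 mM Hepes, 0.01% Triton X-100, pH 7.0 was preincubated 15 min at room temperature with compound. Then 40 uM arachidonic acid was added, 30 min. Hydroperoxide was read by Fe-XO absorbance ratio 573/405 nm.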
USP1 inh: Inhibitors of USP1/UAF1: Primary Screen. Ubiquitin carboxyl-terminal hydrolase 1 (Homo sapiens), O94782. recombinant USP1/UAF1, Ub-Rhodamine cleavage fluorescence. Potency, µM (titrated, usually from 57.1 µM), without a hit: at the top dose activity change, negative = inhibition, actives largely listed as inhibitors. hit rate 0.23% among 390,000; further: on the % scale 0 is the no-effect control and ±100 the full control effect; nearly all actives have a fitted effect of over 60% in size
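High-throughput fluorogenic screen: 1nM USP1/UAF1 complex, Ub-Rho substrate 150nM final, 50mM HEPES pH 7.8 with 0.5mM EDTA, 0.1 mg/ml BSA, 1mM TCEP and 0.01% Tween-20.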
EPAC2 antag: qHTS for Antagonist of cAMP-regulated guanine nucleotide exchange factor 2 (EPAC2): primary screen | EPAC2 GEF exchange of Rap1B-BODIPY-GDP, fluorescence | Rap guanine nucleotide exchange factor 4 (Homo sapiens), Q8WZA2 | AID 720708, 2013 | hit rate 0.18% among 360,000 | Potency, µM (top dose mostly 114 µM), for inactives: at the highest dose activity, negative = inhibition, actives largely listed as inhibitors; further: on the % scale 0 is the no-effect control and ±100 the full control effect; nearly all actives have a fitted effect of over 45% in size
Target sequence (Q8WZA2 whole entry, looked up): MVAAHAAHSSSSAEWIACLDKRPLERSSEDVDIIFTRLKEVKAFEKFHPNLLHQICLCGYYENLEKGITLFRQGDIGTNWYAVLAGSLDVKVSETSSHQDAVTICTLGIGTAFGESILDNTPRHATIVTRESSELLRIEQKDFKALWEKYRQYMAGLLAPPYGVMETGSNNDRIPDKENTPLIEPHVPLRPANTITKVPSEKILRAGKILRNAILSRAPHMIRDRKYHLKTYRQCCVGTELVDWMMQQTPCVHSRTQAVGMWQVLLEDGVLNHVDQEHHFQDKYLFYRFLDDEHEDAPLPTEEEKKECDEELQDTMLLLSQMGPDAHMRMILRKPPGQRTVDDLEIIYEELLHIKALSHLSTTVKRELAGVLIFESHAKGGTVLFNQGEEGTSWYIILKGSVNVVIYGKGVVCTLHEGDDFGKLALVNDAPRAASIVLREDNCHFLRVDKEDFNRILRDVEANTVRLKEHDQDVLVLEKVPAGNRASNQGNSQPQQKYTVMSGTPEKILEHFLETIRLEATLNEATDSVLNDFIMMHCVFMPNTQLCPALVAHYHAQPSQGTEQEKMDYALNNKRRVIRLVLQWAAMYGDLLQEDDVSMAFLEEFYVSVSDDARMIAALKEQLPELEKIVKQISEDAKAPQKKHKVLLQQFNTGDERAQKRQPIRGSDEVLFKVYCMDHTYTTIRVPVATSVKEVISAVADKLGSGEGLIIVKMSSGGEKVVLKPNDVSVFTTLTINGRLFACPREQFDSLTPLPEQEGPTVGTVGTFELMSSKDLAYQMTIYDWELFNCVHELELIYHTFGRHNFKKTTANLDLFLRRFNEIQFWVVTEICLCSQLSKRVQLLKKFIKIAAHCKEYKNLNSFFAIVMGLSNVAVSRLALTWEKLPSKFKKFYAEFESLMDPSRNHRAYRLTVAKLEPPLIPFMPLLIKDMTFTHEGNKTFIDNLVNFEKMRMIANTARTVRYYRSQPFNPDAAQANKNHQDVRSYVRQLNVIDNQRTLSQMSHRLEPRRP
EPAC2 agonist: qHTS for Agonist of cAMP-regulated guanine nucleotide exchange factor 4 (EPAC2): primary screen | EPAC2 activation, biochemical qHTS; response scale: 100% = 6.5 mM cAMP response | Potency, µM (titrated, usually from 154 µM), for inactives: at the highest dose activation, hits mostly activators | hit rate 0.079% among 360,000 | AID 720711, 2013 | Rap guanine nucleotide exchange factor 4 (Homo sapiens), Q8WZA2; further: nearly all actives have a fitted effect of over 50% in size
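EPAC2 (100 nM) mixed with Rap1B loaded with BODIPY-GDP (250 nM) plus 50 uM unlabeled GDP; compounds pinned in, 5 min RT, then read every 5 min for 30 min (ex 480, em 540 nm). Normalized to cAMP control.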
EPAC1 antag: qHTS for Antagonist of cAMP-regulated guanine nucleotide exchange factor 3 (EPAC1): primary screen; Rap guanine nucleotide exchange factor 3 (Homo sapiens), O95398; Potency, µM (series often up to 115 µM), without a hit: at the highest dose activity change, negative = inhibition, usual class: inhibitors; EPAC1 GEF assay, Rap1b-BODIPY-GDP exchange fluorescence; hit rate 0.14% among 360,000; AID 720709, 2013;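 further: plate controls were vehicle for no effect and positive control for full effect; nearly all actives have a fitted effect of over 50% in size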
* marks the source's active call; other numbers are inactive results; ? = inconclusive; / = no result shown; [ ] = remark or other dose. The list is not random: actives were taken first. Their share in the collection is about 1.3%. The call rests on the fitted dose curve; in most records, active means well fitted curve in the direction sought with a large enough effect; inconclusive means small, poorly fitted or top-dose-only effect, or another doubt; inactive means no such curve, though single readings can be large; an effect the other way counts as inactive or inconclusive. Potency means the concentration at half of the fitted maximal effect.

SMILES | EPAC1 ag | 12-LOX inh | USP1 inh | EPAC2 antag | EPAC2 agonist | EPAC1 antag
Cc1ccc2oc(=O)n(Cc3ccc(OC(C)C)cc3)c2c1 | -13% | ? | -20% | ? | 8% | -9%
CCN1CCN(c2nc3ccccc3nc2NS(=O)(=O)c2cc(Cl)ccc2Cl)CC1 | / | 25µM* | / | / | / | /
Cc1cc2ccccn2c1C(=O)c1cccc([N+](=O)[O-])c1 | 20% | -28% | 0% | ? | 24% | -2%
O=C(CC1CCCO1)NC(c1cccs1)C1CCCC1 (centres undefined) | / | 11% | / | / | / | /
COc1ccc(-c2ocnc2C(=O)Nc2ccc(F)cc2F)cc1 | / | 30% | / | / | / | /
CC1(C(=O)OCC(=O)Nc2nc(-c3ccc(F)c(F)c3)cs2)CC1(Cl)Cl (centres undefined) | 2% | 56µM* | -23% | 5% | 6% | -7%
Cc1nn2c(c1-c1cccnc1N1CCOCC1)N(CCc1ccccc1)CCC2 | / | 20µM* | / | / | / | /
NC(=S)N=Nc1c(O)[nH]c2ccc(F)cc12 | -5% | -12% | -19% | -1% | -10% | -7%
Cc1cc(C)nc(NCC(O)CNc2ccccc2Cl)n1 (centres undefined) | -3% | 40µM* | -24% | 2% | -4% | 6%
Cc1ccc2c3c(cccc13)-c1ccccc1C2=O | ? | 3% | -27% | -1% | 3% | 32%
COc1ccc(OC)c(CN2CCCn3nc(C)c(-c4cccnc4N4CCOCC4)c32)c1 | / | 24% | / | / | / | /
NC(=S)N/N=C/c1ccc(-c2cc(Cl)ccc2Cl)o1 | 22% | 22µM* | -14% | -2% | 25% | -3%
CCN(Cc1nc2cc(Cl)ccc2c(=O)[nH]1)C(=O)CNC(=O)c1cccc(C)c1 | / | 15% | / | / | / | /
COC(=O)c1ccc(OC(=O)c2ccc(SC)cc2OC)cc1 | / | -38% | / | / | / | /
O=C(Nc1nc2cc3c(cc2s1)OCCCO3)c1ccc(Br)cc1F | / | -3% | / | / | / | /
CN(Cc1cccnc1)c1ccc(-c2nc(COc3ccccc3)no2)cn1 | / | 72% | / | / | / | /
COc1ccc(OC)c(NC2c3ncccc3C(=O)N2Cc2ccco2)c1 (centres undefined) | 4% | ? | -17% | -2% | 3% | -10%
Cc1ccc(C)c(-c2cc(C(=O)O)c3cc(C)ccc3n2)c1 | / | -6% | / | / | / | /
Cc1ccc(-c2cc(C(=O)OC(C)C(=O)NC3CCCC3)c3ccccc3n2)o1 (centres undefined) | / | 6.3µM* | / | / | / | /
Cc1cc(C)cc(NC(=S)NCc2ccc3[nH]c4c(c3c2)CCCC4)c1 | 5% | 40µM* | -8% | -11% | 6% | ?
C[C@H]1COC(=O)[C@H](NC(=O)OCC2c3ccccc3-c3ccccc32)C/C=C\C[C@H](CC(=O)N(CCO)Cc2ccccc2)C(=O)N1 | -1% | 40µM* | -5% | -26% | 12% | -7%
COc1cccc(NC(=S)N/N=C2/CCCCc3ccccc32)c1 | 17% | 45µM* | -21% | -3% | 17% | -2%
COc1cc(/C=N/Nc2ccc(Cl)c(C(=O)O)c2)ccc1OC(=O)c1ccco1 | -13% | -27% | -6% | -1% | -6% | ?
Cc1ccc(-c2noc([C@@H]3C[C@H](NS(=O)(=O)Cc4ccccc4)CN3C)n2)cc1 | / | 17%[176 µM] | / | / | / | /
O=c1[nH]ncc2c3ccccc3n(Cc3cccc(Cl)c3)c12 | 79µM* | -26% | ? | 101% | ? | 98%
SMILES | EPAC1 ag | 12-LOX inh | USP1 inh | EPAC2 antag | EPAC2 agonist | EPAC1 antag
O=C(NNC(=S)NC(=O)c1ccc(F)cc1)c1ccc(Cl)cc1 | / | 18µM* | / | / | / | /
O=Cc1ccc(-c2nc3ccccc3s2)o1 | 0% | -2% | -8% | 1% | -3% | -15%
CN(Cc1ccccc1)C(=O)c1cc(=O)[nH]c2ccc(S(=O)(=O)Nc3ccc(F)cc3)cc12 | / | 13% | / | / | / | /
COC(=O)c1ccc2nc(-c3ccco3)c(Cc3ccccc3)n2c1 | -8% | 40µM* | / | ? | 11% | -26%
Cc1cc(N2C(=O)C(O)=C(C(=O)c3cc4ccccc4o3)C2c2cccc(Br)c2)no1 (centres undefined) | -25% | 45µM* | ? | 14% | -11% | -15%
CC1(C(=O)NS(=O)(=O)c2ccc3c(c2)CCO3)CCN1C(=O)C1(c2ccc(Cl)cc2)CCC1 (centres undefined) | -5% | 0% | / | ? | 8% | 50µM*
Cc1cc2ccccc2cc1C(=O)c1ccccc1 | 7% | -3% | ? | 8.9µM* | 18% | -13%
CCc1ccc2c(c1)C(NC(C)=O)C(=O)N2CCN1CCOCC1 (centres undefined) | 9% | 45µM* | -5% | 0% | -2% | ?
CC(C)c1ccc(NC(=O)CSc2nc3ccccc3nc2N2CCCC2)cc1 | -9% | 6.3µM* | -15% | -1% | 13% | 2%
CC(C)OCCCn1c(-c2ccc(Br)cc2)c[nH]c1=S | -3% | 45µM* | -22% | -17% | 0% | -30%
CCc1nnc(NS(=O)(=O)c2ccc(NC(=S)NC(=O)/C=C/c3ccccc3)cc2)s1 | 2% | 22µM* | -11% | -7% | 8% | ?
CN(C)c1ccc(/C=C/C(=O)c2ccc(O)cc2)cc1 | ? | -29% | 25µM* | 32% | 21% | 48%
COc1ccc(-c2cnc3[nH]cc(CC(=O)NC4CCOCC4)c3c2)cc1 | / | 0%[176 µM] | / | / | / | /
CC(C)CCC(C)NC(=O)c1ccc(CNC(N)=O)cc1 (centres undefined) | / | -17% | / | / | / | /
S=C(NCCN1CCOCC1)Nc1cccc(Cl)c1 | -4% | 4% | -16% | 11% | 3% | -7%
Cc1cc(NS(=O)(=O)c2ccc(NC(=O)COc3c(C)cc(Br)cc3C)cc2)no1 | -1% | ? | -12% | 18µM* | -8% | -4%
